Laboratory results reported in PubChem BioAssay AID2284135 (EPA ToxCast).
Records with an inconclusive call do not appear. Activity calls are given as the source filed them. Rule for the calls: active = hit-call score of the fitted dose curve at least 0.9, where 1 is the maximum; inconclusive = response in the unintended direction; inactive = score below 0.9.

biological target: cAMP-dependent protein kinase catalytic subunit alpha (Homo sapiens) (UniProt P17612); assay: ERF_TW_ENZ_hPRKACA: Eurofins (ERF) Enzymatic Radiometric [10 uM ATP] LeadHunter Assay for human PKA AGC Kinase
Procedure: ERF_TW_ENZ_hPRKACA is a biochemical, single-readout assay that uses extracted gene-proteins in a cell-free assay. Measurements were taken 0.25 hour after chemical dosing in a 96-well plate. See PKA Human AGC Kinase Enzymatic Radiometric Assay [10 uM ATP], Panlabs.ERF_TW_ENZ_hPRKACA is an assay component calculated from the ERF_TW_ENZ_hPRKACA assay. It is designed to measure enzyme activity using a type of enzyme reporter as detected by scintillation counting with radiometry technology.Data from the assay component ERF_TW_ENZ_hPRKACA was analyzed at the assay endpoint, ERF_TW_ENZ_hPRKACA, in the positive analysis fitting direction relative to DMSO as the negative control and baseline of activity. Using a type of enzyme reporter, loss-of-signal activity can be used to understand changes in enzymatic activity as they relate to gene PRKACA. To generalize the intended target to other relatable targets, this assay endpoint is annotated to the kinase intended target family, where the subfamily is serine/threonine kinase.
Human protein kinase PKA expressed in E. coli. is used. Test compound and/or vehicle is preincubated with 23 ng/ml enzyme in modified MOPS buffer pH 7.2 at 37C for 15 minutes. The reaction is initiated by addition of 0.5 uM PKA substrate peptide, 10 uM ATP and 0.25 uCi [gamma32P]ATP for another 15 minute incubation period and terminated by further addition of 3 % H3PO4. An aliquot is removed to a 96 well multiscreen, washed with H3PO4 solution, dried and counted to determine the amount of 32P- PKA substrate peptide formed. Compounds are screened at 10 uM.Test Sample Requirements: Minimum for 1) Screen: 25 ul of 10 mM stock -OR- 1 mg (pre-weighed). 2) Dose Response: 60 ul of 10 mM stock -OR- 1 mg (pre-weighed).

AC50, active:
COc1cc(CCC(=O)CC(=O)CCc2ccc(O)c(OC)c2)ccc1O 3010 nM
O=C(/C=C/c1ccc(O)cc1)CC(=O)/C=C/c1ccc(O)cc1 2190 nM
COc1cc(/C=C/C(=O)CC(=O)/C=C/c2ccc(O)c(OC)c2)ccc1O 2970 nM
